In the library only some 21% were active in any assay of this set; here they are far more common.
D3 antag – blocks the human D3 dopamine receptor | P35462 | D3R cells, DiscoveRx beta-arrestin luminescence, antagonist mode; stronger effect = lower value | max response, negative = inhibition, % | 2.5% of 360,000 active | AID 652054; in the data active means max response below about -50%; inconclusive means no clear call, values can overlap the other calls; further: on the % scale 0 is the no-effect control and ±100 the full control effect
Target sequence (P35462 whole entry, looked up): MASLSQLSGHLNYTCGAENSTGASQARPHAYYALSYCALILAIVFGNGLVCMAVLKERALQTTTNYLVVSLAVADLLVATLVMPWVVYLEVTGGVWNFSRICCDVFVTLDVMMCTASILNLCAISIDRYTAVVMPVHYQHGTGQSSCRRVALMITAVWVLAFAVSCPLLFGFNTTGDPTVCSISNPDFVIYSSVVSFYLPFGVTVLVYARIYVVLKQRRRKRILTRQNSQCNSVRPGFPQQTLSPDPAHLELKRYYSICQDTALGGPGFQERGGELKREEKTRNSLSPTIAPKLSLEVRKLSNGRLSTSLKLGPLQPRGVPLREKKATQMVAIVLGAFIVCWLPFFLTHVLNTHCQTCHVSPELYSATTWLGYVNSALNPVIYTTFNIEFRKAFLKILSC
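Cells expressing the human receptor were seeded at 1500 cells/well, incubated overnight at 37 degrees C in 5% CO2, then exposed to library compounds with dopamine controls for 90 minutes at 37 degrees C before luminescent detection.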
ClpP mod – qHTS Assay for Activators of ClpP | 1.9% of 340,000 active | AID 651965, 2013 | purified B. subtilis ClpP, FRET peptide cleavage, 20 min | ATP-dependent Clp protease proteolytic subunit (Bacillus subtilis (strain 168)), P80244 | Potency, µM (titrated, usually from 57.5 µM), for inactives: at the highest dose activity change, negative = active; active means well fitted falling curve with a large enough effect; inconclusive means small, poorly fitted or top-dose-only effect; inactive means no such curve, though single readings can be large or run the other way; further: potency means the concentration at half of the fitted maximal effect; the source files actives as falling curves though it sought activators and does not explain the sign; nearly all actives have a fitted effect of over 65% in size
Target sequence (P80244 whole entry, looked up): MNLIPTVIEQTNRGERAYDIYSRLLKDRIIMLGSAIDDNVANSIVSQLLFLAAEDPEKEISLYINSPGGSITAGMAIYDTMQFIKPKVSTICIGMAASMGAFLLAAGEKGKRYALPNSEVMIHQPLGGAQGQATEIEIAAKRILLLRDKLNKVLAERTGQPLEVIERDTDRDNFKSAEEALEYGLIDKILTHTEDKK
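FRET quenching reversal measured ClpP activation: 10 microg/mL B. subtilis ClpP at pH 8 with the FRET-FV decapeptide, read at 430 nm after 320 nm excitation. The 20-min minus 0-min signal was scaled between DMSO/no-enzyme wells and ADEP (5.8 microM final).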
IL1B secr inh – inflammasome signaling inhibition, IL-1 beta readout; THP-1 LPS/ATP IL-1B secretion, AlphaLISA, 16 h; stronger effect = lower value; activity change, % at 57.5 µM; 4.7% of 360,000 active; AID 743279; in the data active means activity change below about -50%; inconclusive means mostly about -30% to -49%; further: on the % scale 0 is the no-effect control and ±100 the full control effect
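THP-1 cells pretreated 1 hr with compounds (up to 57.5 uM final), then stimulated with LPS (250 ng/mL final) plus ATP (1.25 mM final); secreted IL-1B measured by AlphaLISA after 16 hr, decreased signal indicating inhibition.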
DT40 TDP1 no CPT – qHTS for Inhibitors of human tyrosyl-DNA phosphodiesterase 1 (TDP1): qHTS in cells in absence of CPT; DT40 Tdp1-/- hTDP1 cells, no CPT, ATP luminescence, 48 h; Potency, µM (series often up to 46.2 µM), for inactives: at the highest dose activity change, negative = growth inhibition, actives largely listed as inhibitors; 15% of 420,000 active; further: potency means the concentration at half of the fitted maximal effect; on the % scale 0 is the no-effect control and ±100 the full control effect; nearly all actives have a fitted effect of over 55% in size
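Cells were dispensed at 400 per well, compounds added by pin tool, plates incubated ≥48 hr at 37 °C, then CellTiter-Glo added for 30 min at room temperature before luminescence reading. Line: DT40 Tdp1-/- complemented with hTDP1; camptothecin omitted.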
D3 ag – agonists of human D3 dopamine receptor; P35462; max activation, %; AID 652048; 0.58% of 410,000 active; D3R DiscoveRx beta-arrestin cells, luminescence, 90 min; in the data active means max activation above about 30%; further: 0% is about no effect
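Agonist mode: compounds and dopamine controls were applied to plated cells for 90 min at 37 degrees C after an overnight attachment at 1500 cells/well. Luminescent read-out followed 30 - 60 minutes at room temperature with DiscoveRx detection reagent.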
TDP1 cell CPT – growth inhibition of DT40 Tdp1-/-;hTDP1 cells with camptothecin (screen for TDP1 inhibitors). chicken DT40 Tdp1-/-;hTDP1 cells + 20 nM CPT, ATP luminescence, 48 h. Potency, µM (doses to about 46.2 µM), inactives show at the highest dose activity change, negative = growth inhibition, hits mostly inhibitors. 12% of 420,000 active; further: potency means the concentration at half of the fitted maximal effect; on the % scale 0 is the no-effect control and ±100 the full control effect; nearly all actives have a fitted effect of over 55% in size
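Cell growth measured by CellTiter-Glo luminescence after a minimum 48 h, 37 C compound exposure with 20 nM CPT in Tdp1-knockout DT40 cells stably expressing hTDP1, seeded 400/well; qHTS titration format.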
Active calls of the source: *. Unless noted, the call rests on the fitted dose curve; in most records, active means well fitted inhibition curve with a large enough effect; inconclusive means small, poorly fitted or top-dose-only effect; inactive means flat fitted curve, though single readings scatter.

What do the screens show for `Cc1ccc(N(Cc2ccccc2)C(=O)c2cc(S(=O)(=O)N3CCOCC3)ccc2N2CCCC2)cc1`?
D3 antag: -5; ClpP mod: -4%; IL1B secr inh: -5; DT40 TDP1 no CPT: 21µM*; D3 ag: -27; TDP1 cell CPT: 21µM*

Results for CCOc1ccc(S(=O)(=O)N2CCN(C(=O)CCC(=O)N3CCOCC3)CC2)cc1 ?
D3 antag: 24; ClpP mod: -3%; IL1B secr inh: -5; DT40 TDP1 no CPT: -3%; D3 ag: -4; TDP1 cell CPT: 2%

Results for O=C(CSc1nnc(-c2cccs2)n1-c1ccccc1)NCC1CCCO1 (centres undefined) ?
D3 antag: -2; ClpP mod: -13%; IL1B secr inh: -2; DT40 TDP1 no CPT: -14%; D3 ag: -5; TDP1 cell CPT: -4%

Results for Cc1ccc(CN2CCN(Cc3cc4ccccc4o3)CC2CCO)cc1 (centres undefined) ?
D3 antag: -28; ClpP mod: 1%; IL1B secr inh: -11; DT40 TDP1 no CPT: inconclusive; D3 ag: -15; TDP1 cell CPT: inconclusive

What do the screens show for `COc1ccc(NC(=O)c2ccc3[nH]c(C)c(C)c3c2)cc1`?
D3 antag: 0; ClpP mod: -1%; IL1B secr inh: inconclusive; DT40 TDP1 no CPT: -27%; D3 ag: -5; TDP1 cell CPT: inconclusive

What do the screens show for `O=C(Nc1cc(F)ccc1F)c1ccc(-n2cncn2)c([N+](=O)[O-])c1`?
D3 antag: -13; IL1B secr inh: -6; DT40 TDP1 no CPT: -2%; D3 ag: -16; TDP1 cell CPT: -22%

Results for CN1C2C(Br)CCCCN2c2ccc(F)cc2S1(=O)=O (centres undefined) ?
D3 antag: -3; IL1B secr inh: -9; DT40 TDP1 no CPT: -23%; D3 ag: -2; TDP1 cell CPT: -4%

What do the screens show for `C=CC[C@H](CC(=O)N[C@H](CO)Cc1ccccc1)C(=O)N[C@@H](COC(=O)[C@@H](CC=C)CC(=O)OC(C)(C)C)Cc1c[nH]c2ccccc12`?
D3 antag: 18; ClpP mod: 3%; IL1B secr inh: -13; DT40 TDP1 no CPT: inconclusive; D3 ag: 6; TDP1 cell CPT: inconclusive

How did Cn1c(-c2ccccc2)cc(=NNS(C)(=O)=O)c2cc(S(=O)(=O)O)ccc21 do in these assays?
D3 antag: -20; ClpP mod: -1%; IL1B secr inh: 4; DT40 TDP1 no CPT: -3%; D3 ag: -4; TDP1 cell CPT: 0%

How did CCCCOCc1cc(CN2CCN(c3cccc(Cl)c3)CC2)c(O)c2ncccc12 do in these assays?
ClpP mod: -3%; DT40 TDP1 no CPT: 3.3µM*; D3 ag: -12; TDP1 cell CPT: 16µM*

Results for O=C(CN(CCO)c1ccccc1)Nc1ccc(Cl)c(S(=O)(=O)N2CCOCC2)c1 ?
D3 antag: 0; IL1B secr inh: 8; DT40 TDP1 no CPT: inconclusive; D3 ag: -4; TDP1 cell CPT: inconclusive

How did COc1cccc(C(=O)Nc2ccc3nc(N4CCOCC4)cc(C)c3c2)c1 do in these assays?
D3 antag: 33; ClpP mod: -10%; IL1B secr inh: 22; DT40 TDP1 no CPT: 21µM*; D3 ag: -1; TDP1 cell CPT: 16µM*

Results for O=C(Nc1cccnc1)C1Cc2c(-c3ccc4c(c3)OCO4)ccnc2O1 (centres undefined) ?
D3 antag: -17; ClpP mod: 5%; IL1B secr inh: -57*; DT40 TDP1 no CPT: 1µM*; D3 ag: -10; TDP1 cell CPT: 21µM*

Results for COc1ccc(Cl)c(-c2cc(C(=O)Nc3ccccc3)[nH]n2)c1 ?
D3 antag: 0; ClpP mod: 0%; IL1B secr inh: -51*; DT40 TDP1 no CPT: 16µM*; D3 ag: -19; TDP1 cell CPT: 23µM*

How did CCn1c(C)cc(C(=O)COC(=O)c2cccnc2SC)c1C do in these assays?
D3 antag: -7; ClpP mod: 2%; IL1B secr inh: -9; DT40 TDP1 no CPT: inconclusive; D3 ag: 5; TDP1 cell CPT: 16µM*

How did CCCN1C(=O)C(Cc2nc3ccccc3c(=O)n2-c2cccc(C)c2)c2ccccc21 (centres undefined) do in these assays?
ClpP mod: -3%; DT40 TDP1 no CPT: inconclusive; D3 ag: 7; TDP1 cell CPT: inconclusive

How did NCC1CC2c3ccccc3C1c1ccccc12 (centres undefined) do in these assays?
D3 antag: 7; IL1B secr inh: -78*; DT40 TDP1 no CPT: inconclusive; D3 ag: 8; TDP1 cell CPT: 5%

What do the screens show for `Cc1oc(-c2ccccc2Cl)nc1CSc1nc2c(c(=O)[nH]1)CCC2`?
D3 antag: 184; ClpP mod: 3%; IL1B secr inh: 13; DT40 TDP1 no CPT: inconclusive; D3 ag: 57*; TDP1 cell CPT: inconclusive

How did CNc1ccc(Br)cc(C(=O)/C=C/c2ccc(OC)cc2OC)c1=O do in these assays?
D3 antag: 10; ClpP mod: -1%; IL1B secr inh: inconclusive; DT40 TDP1 no CPT: 15µM*; D3 ag: -12; TDP1 cell CPT: 9.2µM*

Results for Cn1ccnc1C1CCCCN1C(=O)c1cc(COc2ccc(F)cc2F)on1 (centres undefined) ?
D3 antag: -16; IL1B secr inh: -1; DT40 TDP1 no CPT: 13µM*; D3 ag: -8; TDP1 cell CPT: inconclusive

How did CC(/C=C/c1ccccc1)=N/NC(=O)c1cnccn1 do in these assays?
D3 antag: 16; ClpP mod: -1%; IL1B secr inh: inconclusive; DT40 TDP1 no CPT: -16%; D3 ag: 4; TDP1 cell CPT: 8%

What do the screens show for `CC(C)C[C@H]1CN([C@@H](Cc2ccccc2)CN2CCC[C@@H]2CN2C(=O)C(=O)NC[C@@H]2Cc2ccccc2)C(=O)C(=O)N1CC1CCCCC1`?
D3 antag: -5; ClpP mod: -6%; IL1B secr inh: -59*; DT40 TDP1 no CPT: 16µM*; D3 ag: -5; TDP1 cell CPT: 21µM*

Results for N#CCCn1nc(-c2ccccc2)cc1Nc1ccccc1NC(=O)c1cccs1 ?
D3 antag: 9; ClpP mod: 0%; IL1B secr inh: -60*; DT40 TDP1 no CPT: -27%; D3 ag: 2; TDP1 cell CPT: inconclusive

What do the screens show for `Cc1ccc(S(=O)(=O)c2nc(-c3ccccc3Cl)oc2NCCCN2CCOCC2)cc1`?
D3 antag: -53*; ClpP mod: -23%; IL1B secr inh: inactive; DT40 TDP1 no CPT: 26µM*; D3 ag: -11; TDP1 cell CPT: inconclusive

What do the screens show for `Cc1ccc(NC(=O)c2cnc(SCC(=O)N3CCOCC3)n(C)c2=O)cc1`?
ClpP mod: 1%; DT40 TDP1 no CPT: -23%; D3 ag: 1; TDP1 cell CPT: -11%
